According to PubChem BioAssay (Tox21):
Inconclusive results are not listed. Values without a mark were called inactive. Active and inactive are the calls of the source. Calls come from the whole dose curve; as a rule, active = well fitted cell-killing curve with a large enough effect in the repeat runs; inconclusive = weak or mixed curves, or effect the other way; inactive = no such curve, though single readings can be large or run the other way.

experiment: qHTS assay to identify small molecule agonists of the RXR signaling pathway - cell viability counter screen (AID 1159529); details: RXR-alpha-bla HEK293T viability, CellTiter-Glo, 16 h; series mostly up to 76.8 µM; note: nearly all actives have a fitted effect of over 50% in size
Description: National Center for Advancing Translational Sciences [NCATS]
NIH Chemical Genomics Center [NCGC]
U.S. Environmental Protection Agency [EPA]
National Institutes of Environmental Health Sciences [NIEHS]
National Toxicology Program [NTP]
U.S. Food and Drug Administration [FDA]
The Retinoid X receptor (RXR), a nuclear hormone receptor expressed in liver, spleen, placenta, epidermis, central nervous system. These receptors are able to form homo and heterodimers with other nuclear receptors and due to this heterodimerizing ability, RXR functions as master regulators producing diverse physiological effects. Three subtypes of RXR exist; alpha, beta and gamma. Retinoid X receptor alpha (RXR-alpha) has potential roles in metabolic signaling pathways, skin alopecia, dermal cysts, cardiac development, insulin sensitization etc. Therefore screening environmental chemicals on RXR-alpha signaling can be used for the studies focused on such therapeutic applications. For quantification of RXR-alpha ligands signaling, GeneBLAzer RXR alpha-UAS-bla HEK 293T (Life Technologies, Carlsbad, CA) cells containing a beta-lactamase reporter-gene under control of Retinoid X receptor-alpha response element were used to screen Tox21 10K library. The cytotoxicity of the Tox21 compound library against the RXR-alpha HEK 293T cell line was tested in parallel by measuring cell viability using CellTiter-Glo assay (Promega Corporation, Madison, WI) in the same wells.
Tox21 Assay Protocol Summary:
RXR-alpha HEK 293T cells were dispensed at 2,000 cells/6 uL of assay medium containing 2% charcoal-stripped FBS using a Multidrop Combi (ThermoFisher Scientific, Waltham, MA) dispenser. The assay was performed in black wall/clear-bottom 1536-well plates (Greiner Bio-One North America Inc. Monroe, NC). Tetraoctyl ammonium bromide was used as a positive control in the cytotoxicity screen. After the assay plates were incubated at 37 C and 5% CO2 for 5 hr, 23 nL of compounds dissolved in DMSO, positive control or DMSO only were transferred to the assay plate by a Pintool station (Kalypsys, San Diego, CA). The assay plates were incubated at 37 C and 5% CO2 for 16 hr. One uL of LiveBLAzer B/G FRET substrate (Life Technologies) was added using a Flying Reagent Dispenser (FRD) (Aurora Discovery, San Diego, CA) and the plates were incubated at room temperature for 2 hr. Fluorescence intensity (405 nm excitation, 460/530 nm emission) was measured using an Envision plate reader (PerkinElmer, Shelton, CT). For cytotoxicity, 4 uL/well of CellTiter-Glo reagent was added into the assay plates using an FRD. After 30 min incubation at room temperature, the luminescence intensity was measured using a ViewLux plate reader (PerkinElmer).
% is set by controls: 0 for no effect and ±100 for the full control effect.

Compound | outcome | activity change, negative = cytotoxicity
CC(C)COC(=O)/C=C/c1ccccc1 | inactive | –
BrC/C=C/CBr | – | -1.93% [at 15.8 µM]
CC1(N)CCC(C(C)(C)N)CC1 (stereo not given) | inactive | –
CNC(=O)NC | inactive | –
Cc1nc2ccccc2c(=O)o1 | inactive | –
CCOC(=O)CC(CC(=O)OCC)(OC(C)=O)C(=O)OCC | inactive | –
Cc1ccc(C(=O)C(=O)O)cc1C | inactive | –
CC(=O)c1ccc(OCC(=O)N2CCCCC2)cc1 | inactive | –
NS(=O)(=O)c1cc2c(cc1Cl)NC(C(Cl)Cl)NS2(=O)=O (stereo not given) | inactive | –
Oc1ccccc1Cc1ccccc1O | inactive | –
OC[C@@H](O)[C@H](O)[C@@H](O)[C@@H](O)CO | inactive | –
C=C[C@@H](C)CCC=C(C)C | inactive | –
COc1cc([N+](=O)[O-])ccc1N | inactive | –
FC(F)(F)c1ccc(Cl)cc1Cl | inactive | –
CCCCC(CC)CNC(=O)CC(C)OC(=O)CCC(=O)O (stereo not given) | inactive | –
C[C@H](CCC(=O)O)[C@H]1CC[C@H]2[C@@H]3[C@H](O)C[C@@H]4C[C@H](O)CC[C@]4(C)[C@H]3C[C@H](O)[C@]12C | inactive | –
Cn1c(=O)c2c(ncn2CC2OCCO2)n(C)c1=O | inactive | –
CN[C@@H]1[C@@H](O)[C@@H](O[C@@H]2[C@H](O)[C@H](O[C@H]3OC(CN)=CC[C@H]3N)[C@@H](N)C[C@H]2N)OCC1(C)O (stereo not given in full) | inactive | –
C1=C\CC/C=C\CC/1 | inactive | –
CCCCCC1CCCC(=O)O1 (stereo not given) | inactive | –

Compound | outcome | activity change, negative = cytotoxicity
CCCCCC1Nc2cc(C(F)(F)F)c(S(N)(=O)=O)cc2S(=O)(=O)N1 (stereo not given) | inactive | –
CC(=O)OC(C(=O)c1ccccc1)c1ccccc1 (stereo not given) | inactive | –
CC(C)CCCCCCOC(=O)C1CCCCC1C(=O)OCCCCCCC(C)C (stereo not given) | inactive | –
CCCCCCCCCCCCCCCC(=O)NCCO | inactive | –
CCN(Cc1cccc(S(=O)(=O)O)c1)c1ccccc1 | inactive | –
CC(=O)c1ccc2c(c1)CCCC2 | inactive | –
CC(=O)N(CC(O)CO)c1c(I)c(C(=O)NCC(O)CO)c(I)c(C(=O)NCC(O)CO)c1I (stereo not given) | inactive | –
CC(=O)OCC(=O)[C@@]1(O)[C@H](OC(C)=O)C[C@H]2[C@@H]3CCC4=CC(=O)C=C[C@]4(C)[C@@]3(F)[C@@H](O)C[C@@]21C | inactive | –
CCc1nccnc1C | inactive | –
O=C1c2ccccc2-c2ccccc21 | inactive | –
c1ccc(CNc2ncnc3nc[nH]c23)cc1 | inactive | –
CO[Si](CCCCl)(OC)OC | inactive | –
Cc1cc(C)cc([N+](=O)[O-])c1 | inactive | –
CN(C1CCCCC1)S(=O)(=O)c1ccccc1N | inactive | –
C[Si]1(C)N[Si](C)(C)N[Si](C)(C)N1 | inactive | –
O=S1(=O)CCCC1 | inactive | –
CNC(=O)C(c1ccccc1)c1ccccc1 | inactive | –
Nc1ccc(S(=O)(=O)Nc2ccccn2)cc1 | inactive | –
OCCCCCCCl | inactive | –
CC(C)SCc1ccco1 | inactive | –
